According to PubChem BioAssay (NCI):
This is part of a sample that, as a whole, favours compounds with a hit. Of some 79,000 tested, about 15% had one in any assay. Calls of active or inactive are those of the source. Rule as the data show it: active = growth inhibition above about 70%; inactive = the rest.

Legend:
[1] = NCI Yeast Anticancer Drug Screen. Data for the rad52 strain (AID 147);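 also: 0% = growth of vehicle-treated control cultures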; conditions: S. cerevisiae rad52 mutant growth inhibition, hits give high values
Summary of the method: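 Read-out: growth inhibition versus vehicle-treated controls. Cells were a DNA repair-deficient yeast strain treated with compounds.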

[2] = NCI Yeast Anticancer Drug Screen. Data for the wt1 strain (AID 149);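 also: 0% = growth of vehicle-treated wt1 cultures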; conditions: S. cerevisiae wt1 strain (SPY 50644) growth inhibition, hits give high values
Summary of the method: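 wt1 strain grown with compound or vehicle; inhibition taken from the growth difference.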

[3] = NCI Yeast Anticancer Drug Screen. Data for the rad50EPP+ strain (AID 151);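 also: 0% = growth of vehicle-treated control cultures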; conditions: S. cerevisiae rad50 mutant strain, hits give high values
Summary of the method: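 Growth inhibition read against vehicle controls in rad50EPP+ yeast, a strain altered in DNA damage repair, after compound exposure.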

[4] = NCI Yeast Anticancer Drug Screen. Data for the mgt1 strain (AID 153); conditions: S. cerevisiae mgt1 mutant growth inhibition, hits give high values
Summary of the method: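 mgt1 yeast grown with test compound; read-out is growth inhibition versus vehicle-treated cultures.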

[5] = NCI Yeast Anticancer Drug Screen. Data for the rad50 strain (AID 155);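 also: 0% = growth of vehicle-only cultures of the same strain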; conditions: S. cerevisiae rad50 strain growth inhibition, hits give high values
Summary of the method: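 DNA repair mutant yeast, compound exposure, growth read-out; inhibition is taken relative to vehicle.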

[6] = NCI Yeast Anticancer Drug Screen. Data for the mec2-1 strain (AID 157); conditions: S. cerevisiae mec2-1 strain, hits give high values
Summary of the method: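 Yeast mec2-1 mutant treated with compound. Readout: growth inhibition vs vehicle controls.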

[7] = NCI Yeast Anticancer Drug Screen. Data for the rad14 strain (AID 159);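 also: 0% = growth of vehicle-treated control cultures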; conditions: S. cerevisiae rad14 strain growth inhibition, hits give high values
Summary of the method: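 DNA repair-defective yeast, compound-exposed; % growth inhibition derived by comparison with vehicle-treated controls.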

[8] = NCI Yeast Anticancer Drug Screen. Data for the sgs1 mgt1 strain (AID 161);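 also: 0% = growth of cultures given vehicle only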; conditions: S. cerevisiae sgs1 mgt1 strain, hits give high values
Summary of the method: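 Inhibition of yeast growth, normalised to vehicle-treated controls, is reported for a strain bearing genetic alterations in DNA damage repair.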

[9] = NCI Yeast Anticancer Drug Screen. Data for the cln2 rad14 strain (AID 165);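 also: 0% = growth equal to vehicle treated cultures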; conditions: S. cerevisiae cln2 rad14 strain, hits give high values
Summary of the method: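 cln2 rad14 yeast strain; compound exposure; growth inhibition read vs vehicle controls.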

[10] = NCI Yeast Anticancer Drug Screen. Data for the bub3 strain (AID 167); conditions: S. cerevisiae bub3 mutant strain, hits give high values
Summary of the method: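 In this screen, a yeast mutant lacking normal mitotic checkpoint function is challenged with compound. Relative growth versus vehicle gives the inhibition value.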

[11] = NCI Yeast Anticancer Drug Screen. Data for the mlh1 strain (AID 171);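 also: 0% = growth of vehicle-treated control cultures of the same strain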; conditions: S. cerevisiae mlh1 strain growth inhibition, hits give high values
Summary of the method: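 Read-out: growth inhibition versus vehicle controls. Strain: engineered yeast with a defined DNA repair or cell cycle defect, compound-treated.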

[12] = NCI Yeast Anticancer Drug Screen. Data for the sgs1 strain (AID 173);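 also: 0% = growth of vehicle-only control cultures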; conditions: S. cerevisiae sgs1 mutant, hits give high values
Summary of the method: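 Read-out: yeast growth inhibition relative to vehicle controls, following compound exposure of a strain with a defined DNA repair/cell cycle alteration.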

[13] = NCI Yeast Anticancer Drug Screen. Data for the mlh1 rad18 strain (AID 175); conditions: S. cerevisiae mlh1 rad18 strain growth inhibition, hits give high values
Summary of the method: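 Yeast w/ defined DNA-repair lesions; compound exposure; growth vs vehicle controls → % inhibition.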

[14] = NCI Yeast Anticancer Drug Screen. Data for the rad18 strain (AID 177); conditions: S. cerevisiae rad18 mutant growth inhibition, hits give high values
Summary of the method: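 Readout: growth inhibition vs vehicle controls. Cells: genetically altered yeast strain, DNA repair defect.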

[15] = NCI Yeast Anticancer Drug Screen. Data for the wt2 strain (AID 169);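 also: 0% = growth of vehicle-treated yeast cultures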; conditions: S. cerevisiae wt2 strain growth inhibition, hits give high values
Summary of the method: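 Read-out: growth inhibition versus vehicle-treated control cultures after compound exposure of the yeast strain.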

[16] = at 5.0 µM (retest, dose inferred, filed as 0.5)
[17] = at 50.0 µM (retest, dose inferred, filed as 5.0)

Measured: growth inhibition

O=C1C2=C(c3ccccc31)C(c1ccccc1)N1C(=O)CSC1=N2 (stereo unspecified)
active: [1]; at 100.0 µM 73% | [4]; at 100.0 µM 81% | [5]; at 100.0 µM 74% | [6]; at 100.0 µM 73% | [7]; at 100.0 µM 74% | [10]; at 33.0 µM 79% | [10]; [17] 92% | [10]; at 50.0 µM 87.2% | [10]; at 100.0 µM 92% | [11]; at 100.0 µM 84% | [12]; at 100.0 µM 77% | [14]; at 100.0 µM 72%
inactive: [1]; at 1.2 µM 12% | [1]; at 3.7 µM 15% | [1]; at 11.0 µM 25% | [1]; at 33.0 µM 31% | [2]; at 1.2 µM 10% | [2]; at 3.7 µM 3% | [2]; at 11.0 µM 15% | [2]; at 33.0 µM 22% | [2]; at 100.0 µM 54% | [3]; at 1.2 µM 9% | [3]; at 3.7 µM 2% | [3]; at 11.0 µM 5% | [3]; at 33.0 µM 33% | [3]; at 100.0 µM 23% | [4]; at 1.2 µM -2% | [4]; at 3.7 µM 1% | [4]; at 11.0 µM -7% | [4]; at 33.0 µM 38% | [5]; at 1.2 µM -1% | [5]; at 3.7 µM 2% | [5]; [16] 14% | [5]; at 11.0 µM 12% | [5]; at 33.0 µM 30% | [5]; [17] 44% | [5]; at 50.0 µM 58.2% | [6]; at 1.2 µM 5% | [6]; at 3.7 µM 10% | [6]; [16] -9% | [6]; at 11.0 µM 10% | [6]; at 33.0 µM 8% | [6]; [17] 16% | [6]; at 50.0 µM 45% | [7]; at 1.2 µM -21% | [7]; at 3.7 µM -17% | [7]; at 11.0 µM -20% | [7]; at 33.0 µM 6% | [8]; [16] 11% | [8]; [17] 44% | [8]; at 50.0 µM 59.6% | [9]; [16] -11% | [9]; [17] 26% | [9]; at 50.0 µM 38.7% | [10]; at 1.2 µM -2% | [10]; at 3.7 µM 17% | [10]; [16] -31% | [10]; at 11.0 µM 15% | [11]; at 1.2 µM 3% | [11]; at 3.7 µM -8% | [11]; at 11.0 µM 1% | [11]; at 33.0 µM 32% | [12]; at 1.2 µM -8% | [12]; at 3.7 µM -14% | [12]; at 11.0 µM 13% | [12]; at 33.0 µM 41% | [13]; [16] -27% | [13]; [17] 42% | [13]; at 50.0 µM 51% | [14]; at 1.2 µM -1% | [14]; at 3.7 µM 10% | [14]; at 11.0 µM 14% | [14]; at 33.0 µM 31%

O=C1Nc2ccc(Br)cc2C1=Nc1ccc(Cl)cc1
active: [2]; at 100.0 µM 71% | [5]; [16] 70% | [5]; [17] 100% | [6]; [16] 77% | [6]; [17] 100% | [8]; [17] 71% | [10]; [17] 86% | [10]; at 50.0 µM 83.4% | [10]; at 100.0 µM 81% | [13]; [17] 100%
inactive: [1]; at 1.2 µM -20% | [1]; at 3.7 µM -12% | [1]; at 11.0 µM 9% | [1]; at 33.0 µM 42% | [1]; at 100.0 µM 64% | [2]; at 1.2 µM -8% | [2]; at 3.7 µM -15% | [2]; at 11.0 µM 14% | [2]; at 33.0 µM 42% | [3]; at 1.2 µM -45% | [3]; at 3.7 µM -10% | [3]; at 11.0 µM -8% | [3]; at 33.0 µM 8% | [3]; at 100.0 µM 41% | [4]; at 1.2 µM -52% | [4]; at 3.7 µM -55% | [4]; at 11.0 µM -21% | [4]; at 33.0 µM 20% | [4]; at 100.0 µM 50% | [5]; at 1.2 µM -29% | [5]; at 3.7 µM -20% | [5]; at 11.0 µM 12% | [5]; at 33.0 µM 42% | [5]; at 50.0 µM 57.4% | [5]; at 100.0 µM 64% | [6]; at 1.2 µM -68% | [6]; at 3.7 µM -75% | [6]; at 11.0 µM -64% | [6]; at 33.0 µM -1% | [6]; at 50.0 µM 54.5% | [6]; at 100.0 µM 57% | [7]; at 1.2 µM -52% | [7]; at 3.7 µM -62% | [7]; at 11.0 µM -46% | [7]; at 33.0 µM -8% | [7]; at 100.0 µM 34% | [8]; [16] 8% | [8]; at 50.0 µM 53.4% | [9]; [16] 36% | [9]; [17] 54% | [9]; at 50.0 µM 34% | [10]; at 1.2 µM -38% | [10]; at 3.7 µM -26% | [10]; [16] 28% | [10]; at 11.0 µM -11% | [10]; at 33.0 µM 29% | [15]; at 1.2 µM -20% | [15]; at 3.7 µM -12% | [15]; at 11.0 µM -10% | [15]; at 33.0 µM 14% | [15]; at 100.0 µM 47% | [12]; at 1.2 µM -25% | [12]; at 3.7 µM -27% | [12]; at 11.0 µM 3% | [12]; at 33.0 µM 33% | [12]; at 100.0 µM 54% | [13]; [16] 67% | [13]; at 50.0 µM 58.5% | [14]; at 1.2 µM -24% | [14]; at 3.7 µM -13% | [14]; at 11.0 µM 2% | [14]; at 33.0 µM 32% | [14]; at 100.0 µM 60%
